Values joined by “and” are separate entries in the source; they are usually repeats but may differ in a detail not shown here. Equal values may be shown once. Inconclusive results are not listed. More than one record can exist for a structure, and the calls need not agree. Values without a mark were called inactive. Active and inactive are the calls of the source. The call rests on the fitted dose curve; in most records, active means well fitted inhibition curve with a large enough effect; inconclusive means small, poorly fitted or top-dose-only effect; inactive means flat fitted curve, though single readings scatter.

Data on 31 compounds can be found in PubChem BioAssay (NCATS).
On the % scale 0 is the no-effect control and ±100 the full control effect; potency means the concentration at half of the fitted maximal effect.

In this experiment the test system is HaCat. Briefly: Cytotoxic Profiling of Annotated Libraries Using Quantitative High-Throughput Screening (AID 1296008). Further: nearly all actives have a fitted effect of over 60% in size. As to conditions: Five cell lines viability, CellTiter-Glo ATP luminescence, 48-72 h; max response: hits give low values. In short, it runs like this: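 Compounds were pin-transferred onto cells and incubated 48 or 72 hr at 37 degree Celsius, 95% humidity. CellTiter-Glo was added, plates sat 10 min at room temperature, then ATP-coupled luminescence was imaged as the viability read-out.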
Consider `CCc1nc(-c2cccc(C)c2)c(-c2ccnc(NC(=O)c3ccccc3)c2)s1`, for which the max response was -12.8% and -8.84%.
On the same count and under the same terms, next, `C#C[C@]1(O)CC[C@@H]2[C@@H]3CCC4=CC(=O)CC[C@@H]4[C@H]3CC[C@@]21CC`: -5.66%.
On the same count and under the same terms, then `Nc1ccc(C(=O)Nc2cccc(-c3nc(N4CCOCC4)c4oc5ncccc5c4n3)c2)cn1`, with -11.9%; and `O=C(O)C=Cc1ccc(Cn2ccnc2)cc1`, with -0.523%.
For the compound `Cc1cnc(Nc2ccc(CN3CCOCC3)cc2)nc1Nc1cccc(S(=O)(=O)NC(C)(C)C)c1`, the Potency was 2.64 µM (active) and 2.31 µM (active).
In the case of `COc1cc2c(cc1OC)[C@@H]1C(=O)c3ccc4c(c3O[C@@H]1CO2)C=CC(C)(C)O4`, the max response is -2.92%.
Same read-out and setting: next, `Cc1cc(C(=O)NOCCO)c(Nc2ccc(I)cc2F)n(C)c1=O`: -66.6%.
In the case of `O=C(Nc1ccc(Oc2ccnc3[nH]ccc23)c(F)c1)c1cccn(-c2ccc(F)cc2)c1=O`, the max response was 2.4% and the result was inactive.
Regarding `CCOC(=O)C1=C(C)NC(=S)NC1c1cccc(O)c1` (centres undefined), the max response is -10%.
As to `N#Cc1ccc(COC[C@H]2O[C@@H](n3c(NCc4ccc(Cl)c(Cl)c4)nc4c(N)ncnc43)[C@@H](O)[C@@H]2O)cc1`, the Potency was 11.8 µM (active).
On the same count and under the same terms, next, `CN[C@@H]1C[C@H]2O[C@@](C)([C@H]1OC)n1c3ccccc3c3c4c(c5c6ccccc6n2c5c31)C(=O)N[C@H]4O`: 1.48 µM (active).
On to `CCN1CCN(C(=O)N[C@H](C(=O)N[C@@H]2C(=O)N3C(C(=O)O)=C(CSc4nnnn4C)CS[C@@H]23)c2ccc(O)cc2)C(=O)C1=O`, for which the max response is 2.66%.
On the same count and under the same terms, next, `CC(C)(N)c1ccc(-c2nc3ccccc3nc2-c2ccccc2)cc1`: -35.2% and -5.95%.
As for `CS[C@H]1SC[C@@H]2C(=O)N(C)[C@H](C(C)C)C(=O)OC[C@H](NC(=O)c3cnc4ccccc4n3)C(=O)N[C@H](C)C(=O)N(C)[C@@H]1C(=O)N(C)[C@H](C(C)C)C(=O)OC[C@H](NC(=O)c1cnc3ccccc3n1)C(=O)N[C@H](C)C(=O)N2C`, the Potency was 0.0118 µM (active).
Turning to `CCOC(=O)N1CCN([N+]([O-])=NOc2ccc([N+](=O)[O-])cc2C#N)CC1`, the max response was -20.9%.
On the same count and under the same terms, then `COc1cc2c(Nc3ccc(Cl)c(Cl)c3F)ncnc2cc1OCC1C[C@@H]2CN(C)C[C@H]2C1`, with -106%.
`CO[C@@H]1[C@@H](O)[C@H](O)[C@@H](n2c3c(Cl)cccc3c3c4c(c5c6cccc(Cl)c6[nH]c5c32)C(=O)NC4=O)O[C@@H]1CO`: the Potency is 3.32 µM (active).
As for `CCOC(=O)[C@@H](N)Cc1ccc(-c2cc(O[C@H](c3ccc(Cl)cc3-n3ccc(C)n3)C(F)(F)F)nc(N)n2)cc1`, the max response is 1.01% and the compound was called inactive.
As for `O=C(O)c1ccc(Nc2ncc3c(n2)-c2ccc(Cl)cc2C(c2c(F)cccc2F)=NC3)cc1`, the Potency was 9.2 µM (active).
As for `COc1ccc(S(=O)(=O)Nc2cccnc2Nc2ccc(O)cc2)cc1`, the Potency was 20.9 µM (active) and the max response is -5.46%.
Turning to `CCN(CC)Cc1ccc2cc(COC(=O)Nc3ccc(C(=O)NO)cc3)ccc2c1`, the Potency is 1.3 µM (active).
On to `c1cc(CN2CCCNCCNCCCNCC2)ccc1CN1CCCNCCNCCCNCC1`, for which the max response was -12.9%.
Regarding `CC(C)N1[N]C(=C2C=c3cc(O)ccc3=N2)c2c(N)ncnc21`, the Potency is 11.8 µM (active).
Still for that read-out and setting: next, `CCOc1cc2ncc(C#N)c(Nc3ccc(OCc4ccccn4)c(Cl)c3)c2cc1NC(=O)C=CCN(C)C`: 0.0053 µM (active); `C=C1C(=O)O[C@H]2[C@@H]1CCC(C)=CCC[C@@]1(C)O[C@@H]21`: 20.9 µM (active).
Same read-out and setting: then `COc1cccc2c1C(=O)c1c(O)c3c(c(O)c1C2=O)C[C@@](O)(C(=O)CO)C[C@H]3O[C@H]1C[C@H](N)[C@H](O)[C@H](C)O1`, with 0.264 µM (active).
`NC(=O)c1ncn([C@@H]2O[C@H](CO)[C@@H](O)[C@@H]2O)c1O`: the max response was 4.1%.
Consider `CCCCOc1ccc(C(=O)Nc2ccc(F)cc2F)cc1`, for which the outcome was inactive.
For the compound `Nc1ncn([C@@H]2O[C@H](CO)[C@@H](O)[C@@H]2O)c(=O)n1`, the max response was -5.4%.
Regarding `Cn1cc(CNCC2CCN(c3ncc(C(=O)NO)cn3)CC2)c2ccccc21`, the Potency is 0.662 µM (active).
As to `N#CC(=C(O)c1ccc(Cl)cc1Cl)c1nc2cc(Cl)ccc2c(=O)[nH]1`, the max response was 4.62%.
